Screening data from PubChem.
Sampled rows, rich in hits. Any-hit rate of the full collection: about 3%.
KDM5B inh – inhibitors of human KDM5B histone demethylase. Q9UGL1. KDM5B demethylase, FDH-coupled NADH fluorescence (FDH is formaldehyde dehydrogenase). Potency, µM (series often up to 57.7 µM), most hits filed as inhibitors. 220,000 compounds, 2.6% hits; note: potency is the fitted concentration of half-maximal effect; 0% is about no effect; nearly all actives have a fitted effect of over 70% in size
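KDM5BΔAP (200 nM final) in 50 mM HEPES pH 7.5, 0.01% Tween-20 was preincubated 10 min at RT with compound over a concentration range. Substrate mix (H3K4me3 12.5 µM, α-KG 25 µM, Fe²⁺, ascorbate, NAD⁺, FDH) was added, and NADH fluorescence change over 30 min gave dose-response curves.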
IP6K1 inhibitor – IP6K1 kinase inhibition. activity change, % (series mostly up to about 58 µM). 140,000 compounds, 0.81% hits. AID 1645851. Q92551. IP6K1 kinase, ADP-Glo luminescence, 2 h; hits give low values; in the data active = activity change below about -25%; note: % is set by controls: 0 for no effect and ±100 for the full control effect
Target sequence (Q92551 whole entry, looked up): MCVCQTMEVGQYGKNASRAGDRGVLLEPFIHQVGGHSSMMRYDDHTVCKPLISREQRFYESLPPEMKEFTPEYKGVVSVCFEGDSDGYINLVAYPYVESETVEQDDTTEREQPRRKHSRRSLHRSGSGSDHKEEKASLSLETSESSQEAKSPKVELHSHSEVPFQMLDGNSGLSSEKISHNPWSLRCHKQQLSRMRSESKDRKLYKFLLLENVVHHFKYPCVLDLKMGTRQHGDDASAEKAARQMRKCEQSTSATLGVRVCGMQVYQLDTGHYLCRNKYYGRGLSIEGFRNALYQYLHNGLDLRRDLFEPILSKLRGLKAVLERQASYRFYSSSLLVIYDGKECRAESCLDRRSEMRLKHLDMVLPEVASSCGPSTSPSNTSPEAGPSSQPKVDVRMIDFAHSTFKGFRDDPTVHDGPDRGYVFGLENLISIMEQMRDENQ
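ADP-Glo luminescence measures ADP made by human IP6K1 during a 2 h RT reaction with ATP/IP6 (mix at 1.3 mM/130 uM); top library doses 57.5 and 19.1 uM final.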
SNCA expr inhib – SNCA gene expression inhibition; HEK-293 SNCA-luciferase knock-in, luminescence, 24 h; Potency, µM (top dose mostly 57.2 µM), for inactives: top-dose activity change, negative = inhibition, usual class: inhibitors; 140,000 compounds, 0.17% hits;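 note: potency is the fitted concentration of half-maximal effect; plate controls were DMSO cells for no effect and cell-free wells for full effect; nearly all actives have a fitted effect of over 45% in size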
HEK293 viab – reduces viability of HEK-293 SNCA reporter cells; HEK-293-SNCA-luc viability, GF-AFC fluorescence, 24 h; 150,000 compounds, 0.12% hits; Potency, µM (top dose mostly 57.1 µM), for the others: at the top dose activity change, negative = cytotoxicity, most hits filed as cytotoxic;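 note: potency is the fitted concentration of half-maximal effect; 0% = DMSO-treated cells and -100% = medium-only wells without cells; nearly all actives have a fitted effect of over 30% in size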
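HEK-293-SNCA-luc cells (1500/well) plated 24 h, then exposed 24 h to a dilution series; GF-AFC added 30 min at 37C, fluorescence 405/540 nm; normalised to medium-only and DMSO wells, Hill fit.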
Starred values were filed as active, the others as inactive; [ ] = dose if it differs, or a comment. Unless noted, calls come from the whole dose curve; as a rule, active = well fitted curve in the direction sought with a large enough effect; inconclusive = small, poorly fitted or top-dose-only effect, or another doubt; inactive = no such curve, though single readings can be large; an effect the other way counts as inactive or inconclusive.

For CCc1noc(-c2cccn3c(CNC(=O)COc4ccc(F)cc4)nnc23)n1 the results were KDM5B inh 22µM*, IP6K1 inhibitor 8, SNCA expr inhib -23% and HEK293 viab -10%.
CSc1ccc(-c2nc3c([nH]2)CC(C)(C)CNC3=O)cc1 was read as KDM5B inh 28µM*, IP6K1 inhibitor -3, SNCA expr inhib 29% and HEK293 viab -20%.
Screening O=C(Cn1ccn2nc(-c3ccc(F)cc3)c(CO)c2c1=O)Nc1cc(F)ccc1Cl returned KDM5B inh inactive, IP6K1 inhibitor 5, SNCA expr inhib inconclusive and HEK293 viab -18%.
Fc1ccc(CSc2nc(CN3CCOCC3)nc3ccccc23)c(Cl)c1 was read as KDM5B inh inactive.
`O=C1CCCCN1CCNc1ccc(-c2nc(-c3ccccc3F)no2)cn1` gave KDM5B inh 32µM*, IP6K1 inhibitor 10, SNCA expr inhib -12% and HEK293 viab inconclusive.
For CC(C)C(NC/C=C/c1ccccc1)C(=O)O (stereo not given) the results were KDM5B inh inactive.
CCc1noc(-c2cccn3c(CNC(=O)c4ccc(F)cc4Cl)nnc23)n1 was read as KDM5B inh inconclusive, IP6K1 inhibitor 2, SNCA expr inhib 3% and HEK293 viab 7%.
CCOC(=O)[C@@H]1CN(C(=O)Nc2ccccc2)[C@H]2c3ccc(OC)cc3O[C@@H]12 was read as IP6K1 inhibitor 13.
Cc1nn(-c2ccccc2)c2c1C(C1CC1)N(CC1CN(C(=O)c3cccnc3)C1)C2=O (stereo not given) was read as IP6K1 inhibitor 8.
`O=C(NC1CC1)C1CCCN1S(=O)(=O)c1ccc(Br)s1` (stereo not given) gave KDM5B inh inactive.
Screening CC1(COc2ccccc2)COc2ccc(C(=O)NC3CCC(O)CC3)cc2N1 (stereo not given) returned KDM5B inh 32µM*, IP6K1 inhibitor 1, SNCA expr inhib -26%[87.6 µM] and HEK293 viab 14%[87.6 µM].
For CCNC(=O)c1cccc(NC(=O)c2cnc3ccccc3n2)c1 the results were KDM5B inh inactive.
For Cn1cnc2cc(-c3ccc(F)cc3)cc(C(=O)NCc3cccnc3)c21 the results were KDM5B inh 32µM*, IP6K1 inhibitor -7, SNCA expr inhib 5%[87.6 µM] and HEK293 viab 11%[87.6 µM].
Screening COc1ccc2nc([C@H]3CCN(C4CCCCC4)C3)[nH]c2c1 returned KDM5B inh 28µM*, IP6K1 inhibitor 2, SNCA expr inhib -1%[87.6 µM] and HEK293 viab -7%[87.6 µM].
For c1cc(Cn2ccc3c(N4CCOCC4)nc(-c4ccc5cn[nH]c5c4)cc32)ccn1 the results were KDM5B inh 35µM*, IP6K1 inhibitor -6, SNCA expr inhib -23%[87.6 µM] and HEK293 viab 0%[87.6 µM].
Cc1noc(C)c1-c1cc(-c2cccc3cc[nH]c23)cn2cncc12 was read as KDM5B inh inconclusive, IP6K1 inhibitor -15, SNCA expr inhib 4%[87.6 µM] and HEK293 viab inconclusive.
COc1ccc(CNC(=O)c2cc3c(N4CCSCC4)nc(C)cn3n2)cc1 was read as KDM5B inh inconclusive, IP6K1 inhibitor 6, SNCA expr inhib 30% and HEK293 viab -5%.
For Cc1cc2cc(C(=O)N3CCN(c4ncccc4C#N)CC3)ccc2o1 the results were KDM5B inh 28µM*, IP6K1 inhibitor 10, SNCA expr inhib 16% and HEK293 viab -28%.
For Cc1ncc(-c2c(-c3ccccc3)ncn2CC(c2ccco2)N2CCCC2)[nH]1 (stereo not given) the results were KDM5B inh 25µM*, IP6K1 inhibitor -25, SNCA expr inhib 5% and HEK293 viab 0%.
Screening CC(C)c1noc(-c2cccn3c(CNC(=O)C4CC4)nnc23)n1 returned KDM5B inh 28µM*, IP6K1 inhibitor 7, SNCA expr inhib -8% and HEK293 viab 8%.
For O=C(c1ccc2nnc(-c3ccc(F)cc3)n2c1)N1CCOCC1 the results were KDM5B inh inactive, IP6K1 inhibitor 7, SNCA expr inhib -15% and HEK293 viab 5%.
Screening Cc1noc(-c2ccn3c(CNC(=O)c4ccc(C)c(C)c4)nnc3c2)n1 returned KDM5B inh inconclusive, IP6K1 inhibitor 22, SNCA expr inhib -20% and HEK293 viab -9%.
For CC(C)CNc1ccc2c(n1)C(C)(C(=O)N1CCOCC1)CN(Cc1ccccc1)C2 (stereo not given) the results were KDM5B inh 32µM*, IP6K1 inhibitor -7, SNCA expr inhib -15%[87.6 µM] and HEK293 viab inconclusive.
`COc1ccc(-c2ccc3nnc(CNC(=O)C(C)Oc4cccc(Cl)c4)n3n2)cc1` (stereo not given) gave KDM5B inh 28µM*, IP6K1 inhibitor -1, SNCA expr inhib 8% and HEK293 viab -13%.
For COc1cccc(C2CNC(=O)c3nc(-c4ccc(C(=O)N(C)C)o4)[nH]c3C2)c1 (stereo not given) the results were KDM5B inh 28µM*, IP6K1 inhibitor 12, SNCA expr inhib 7% and HEK293 viab -12%.
Screening COc1ccc(C(=O)NC2CCN(c3cc(-c4cccs4)[nH]n3)C2)cc1OC (stereo not given) returned KDM5B inh 11µM*, IP6K1 inhibitor 6, SNCA expr inhib -5% and HEK293 viab 6%.
CCCc1noc(-c2nc(-c3ccc(OC)c(OC)c3)no2)n1 was read as KDM5B inh inactive, IP6K1 inhibitor 14, SNCA expr inhib 38% and HEK293 viab -2%.
Cc1ccc(-c2nc(CSc3nnc(NC(C)(C)C)s3)co2)cc1 was read as KDM5B inh inactive.
Screening FC(F)(F)c1cccc(Nc2nc3nonc3nc2Nc2ccc(Cl)cc2)c1 returned KDM5B inh inactive, IP6K1 inhibitor 4, SNCA expr inhib 11µM* and HEK293 viab inconclusive.
Screening Clc1ccc(CN2CCC[C@H]2c2nc(-c3ccc(N4CCOCC4)nc3)no2)cc1 returned KDM5B inh 35µM*, IP6K1 inhibitor 25, SNCA expr inhib 2%[87.6 µM] and HEK293 viab -9%[87.6 µM].
Screening O=C(c1cccs1)N1CC[C@@H]2COCCN(Cc3cccnc3)[C@@H]2C1 returned KDM5B inh inactive, IP6K1 inhibitor 13, SNCA expr inhib 0% and HEK293 viab -13%.
CC(=O)Nc1ccc(NC(=O)c2nc(S(=O)(=O)Cc3ccc(F)cc3)ncc2Cl)cc1 was read as KDM5B inh inconclusive, IP6K1 inhibitor 0, SNCA expr inhib inconclusive and HEK293 viab 7.9µM*.
For O=C(NCc1cccc(Cl)c1)c1ccc2nnc(-c3cccc(C(F)(F)F)c3)n2c1 the results were IP6K1 inhibitor -3, SNCA expr inhib inconclusive and HEK293 viab inconclusive.
CC(C)CNc1ccc2c(n1)C(C)(C(=O)Nc1cccnc1)CN(Cc1ccccc1)C2 (stereo not given) was read as KDM5B inh 32µM*, IP6K1 inhibitor 7, SNCA expr inhib inconclusive and HEK293 viab -6%[87.6 µM].
Screening COc1ccc(-c2cc(C(=O)NCc3cc(C)on3)c3c(c2)N(C)CCO3)cc1OC returned KDM5B inh 35µM*, IP6K1 inhibitor -22, SNCA expr inhib 10%[87.6 µM] and HEK293 viab -12%[87.6 µM].
`COc1ccccc1-c1noc(-c2nnn3c2COC(c2ccc(F)cc2)C3)n1` (stereo not given) gave KDM5B inh inconclusive, IP6K1 inhibitor 9, SNCA expr inhib -5% and HEK293 viab -2%.
`CCC(C)Nc1oc(/C=C/c2cccc(OC)c2)nc1C#N` (stereo not given) gave KDM5B inh inactive.
For Cc1ccc(-c2cc3c(=O)n(CCNC(=O)Cc4ccsc4)ccn3n2)cc1C the results were KDM5B inh inactive, IP6K1 inhibitor -11, SNCA expr inhib 33% and HEK293 viab -7%.
`COc1ccc(-c2nccn3cc(C(=O)NCCN4CCCCC4)nc23)cc1` gave KDM5B inh 20µM*, IP6K1 inhibitor 3, SNCA expr inhib 12% and HEK293 viab -24%.
COCCN1Cc2ccc(Nc3ccc(OC)cc3)nc2C(C)(C(=O)NC(C)C)C1 (stereo not given) was read as KDM5B inh inactive, IP6K1 inhibitor 1, SNCA expr inhib 6%[87.6 µM] and HEK293 viab -14%[87.6 µM].
